Records with an inconclusive call do not appear. The source made the active and inactive calls. How the source made its calls: active means hit-call score of the fitted dose curve at least 0.9, where 1 is the maximum; inconclusive means response in the unintended direction; inactive means score below 0.9.
system: 5-hydroxytryptamine receptor 2C (pig); experiment: NVS_GPCR_p5HT2C: NovaScreen (NVS) G Protein-Coupled Receptor Assay for pig Serotonin, 5-Hydroxytryptamine Receptor 2C (5HT2C) (AID 2283288)
Method in brief: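 Radioligand displacement on membranes from pig choroid plexus, detected by filter scintillation counting after 1 h. Tested first at a single 25 uM in duplicate, then in concentration-response for actives; DMSO served as baseline.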

Row | SMILES | outcome | AC50
1 | COC(=O)c1c(Cl)c(Cl)c(C(=O)OC)c(Cl)c1Cl | inactive | 
2 | CC(C)(O)c1coc(S(=O)(=O)NC(=O)Nc2c3c(cc4c2CCC4)CCC3)c1 |  | 25 µM (active)
3 | CCCCCCc1ccc(O)cc1O |  | 16.7 µM (active)
4 | Cn1c(=O)c2c(ncn2C)n(C)c1=O | inactive | 
5 | Oc1ccc2c(c1)-c1ccccc1C2 |  | 4.27 µM (active)
6 | Fc1ccccc1[C@@H](F)COC1CCC(Nc2ncnc3[nH]ncc23)CC1 (stereo not given in full) |  | 7.93 µM (active)

biological target: rat Adrenergic, Alpha 1, Non-selective Receptor (Adra1), Adra1a (gene 29412) (UniProt P43140); experiment: NVS_GPCR_rAdra1_NonSelective: NovaScreen (NVS) G Protein-Coupled Receptor Assay for rat Adrenergic, Alpha 1, Non-selective Receptor (Adra1) (AID 2283289)
Method in brief: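 Chemicals first screened in duplicate at 25 uM, then actives tested in concentration series up to 50 uM. Binding measured as displacement of radioligand from rat forebrain membrane receptors, 1 h, filtration with scintillation readout; DMSO baseline.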

rat Adrenergic, Alpha 1, Non-selective Receptor (Adra1), Adra1a (gene 29412), sequence (P43140 whole entry, looked up): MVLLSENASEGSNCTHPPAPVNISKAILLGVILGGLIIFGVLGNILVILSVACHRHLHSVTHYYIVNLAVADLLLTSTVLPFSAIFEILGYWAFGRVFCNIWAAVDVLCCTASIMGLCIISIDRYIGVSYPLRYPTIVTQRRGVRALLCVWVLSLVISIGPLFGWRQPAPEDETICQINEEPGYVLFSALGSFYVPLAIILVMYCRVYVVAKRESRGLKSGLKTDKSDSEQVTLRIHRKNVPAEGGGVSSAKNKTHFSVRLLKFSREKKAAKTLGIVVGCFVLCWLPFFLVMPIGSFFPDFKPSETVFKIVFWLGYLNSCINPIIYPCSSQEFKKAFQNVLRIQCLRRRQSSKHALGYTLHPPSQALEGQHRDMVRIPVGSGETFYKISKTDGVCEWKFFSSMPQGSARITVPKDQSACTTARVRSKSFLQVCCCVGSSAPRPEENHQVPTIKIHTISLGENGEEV

Row | SMILES | AC50 | outcome
7 | CCN(C(=O)c1cc(C)cc(OC[C@H](C)Nc2ccncc2)c1)C(C)C | 13.4 µM (active) | 
8 | CC[C@H]1CC[C@H](NCc2cc3c(cc2OC)[C@H]2C[C@H]2C(=O)N3C)[C@H](c2ccccc2)N1 | 17.5 µM (active) | 
9 | CCCN(C1CCN(C(=O)C2CCNCC2)CC1)[C@@H]1CCc2ccc(OC)cc2C1 | 16.1 µM (active) | 
10 | O=c1[nH]c2ccc(S(=O)CCN3CCC(Cc4ccc(F)cc4)CC3)cc2o1 (stereo not given) | 1.07 µM (active) | 
11 | CC[C@H]1OC(=O)[C@H](C)[C@@H](O[C@H]2C[C@@](C)(OC)[C@@H](O)[C@H](C)O2)[C@H](C)[C@@H](O[C@@H]2O[C@H](C)C[C@H](N(C)C)[C@H]2O)[C@](C)(O)C[C@@H](C)C(=O)[C@H](C)[C@@H](O)[C@]1(C)O |  | inactive
12 | Nc1ccc(Nc2ccccc2)cc1 | 32.3 µM (active) | 

biological target: human Opioid Receptor Mu (Opiate Mu), OPRM1 (gene 4988) (UniProt P35372); experiment: NVS_GPCR_hOpiate_mu: NovaScreen (NVS) G Protein-Coupled Receptor Assay for human Opioid Receptor Mu (Opiate Mu) (AID 2283290);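 further: hits lower bound tracer signal versus DMSO meaning displacement of the ligand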
Method in brief: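 Here, radioligand binding to CHO-extracted receptor was measured after 2.5 h using filter-based scintillation detection. Initial single-concentration screening used 25 uM in duplicate with plate controls; confirmed actives went to concentration-response testing.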

human Opioid Receptor Mu (Opiate Mu), OPRM1 (gene 4988), sequence (P35372 whole entry, looked up): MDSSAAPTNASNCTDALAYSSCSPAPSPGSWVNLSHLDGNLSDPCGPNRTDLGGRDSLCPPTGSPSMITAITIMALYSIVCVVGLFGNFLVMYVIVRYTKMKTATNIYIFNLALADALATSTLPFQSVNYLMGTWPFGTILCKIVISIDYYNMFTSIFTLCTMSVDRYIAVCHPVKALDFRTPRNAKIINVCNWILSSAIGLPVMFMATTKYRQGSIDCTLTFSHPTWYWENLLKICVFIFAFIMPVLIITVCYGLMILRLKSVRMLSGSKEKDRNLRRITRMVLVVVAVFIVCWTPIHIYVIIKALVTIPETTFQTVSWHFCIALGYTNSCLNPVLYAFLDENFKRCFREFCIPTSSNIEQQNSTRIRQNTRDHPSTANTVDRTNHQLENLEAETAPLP

Row | SMILES | AC50 | outcome
13 | CC[C@H]1CC[C@H](NCc2cc3c(cc2OC)[C@H]2C[C@H]2C(=O)N3C)[C@H](c2ccccc2)N1 | 5.7 µM (active) | 
14 | CC(C)=CCCC(C)CCO (stereo not given) |  | inactive
15 | O=C(CCCCCCCCc1cccnc1)N1CCC(C=C(c2ccccc2)c2ccccc2)CC1 | 24.7 µM (active) | 
16 | CCCCCCc1ccc(O)cc1O |  | inactive

biological target: guinea pig Serotonin, 5-Hydroxytryptamine Receptor 4 (5HT4), HTR4 (gene 100135548) (UniProt O70528); experiment: NVS_GPCR_g5HT4: NovaScreen (NVS) G Protein-Coupled Receptor Assay for guinea pig Serotonin, 5-Hydroxytryptamine Receptor 4 (5HT4) (AID 2283294)
Method in brief: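 Compounds first screened in duplicate at 25 uM, actives followed up in concentration series. Binding measured as displacement of specific radioligand from guinea pig striatal membranes, 1 h, filter-based scintillation read-out versus DMSO baseline.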

guinea pig Serotonin, 5-Hydroxytryptamine Receptor 4 (5HT4), HTR4 (gene 100135548), sequence (O70528 whole entry, looked up): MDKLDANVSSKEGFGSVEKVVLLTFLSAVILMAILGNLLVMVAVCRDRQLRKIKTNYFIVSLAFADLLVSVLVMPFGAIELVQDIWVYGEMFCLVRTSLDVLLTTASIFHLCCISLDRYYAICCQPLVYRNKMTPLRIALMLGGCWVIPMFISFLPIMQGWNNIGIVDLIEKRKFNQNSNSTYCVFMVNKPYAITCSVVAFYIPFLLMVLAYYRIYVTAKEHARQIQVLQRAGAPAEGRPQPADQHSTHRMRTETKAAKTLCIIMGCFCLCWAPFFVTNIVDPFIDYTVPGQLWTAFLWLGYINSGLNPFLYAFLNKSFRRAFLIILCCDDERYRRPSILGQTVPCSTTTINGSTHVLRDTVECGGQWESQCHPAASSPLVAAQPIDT

Row | SMILES | AC50
17 | CCN(C(=O)c1cc(C)cc(OC[C@H](C)Nc2ccncc2)c1)C(C)C | 3.35 µM (active)
18 | CC[C@H]1CC[C@H](NCc2cc3c(cc2OC)[C@H]2C[C@H]2C(=O)N3C)[C@H](c2ccccc2)N1 | 14.2 µM (active)
19 | CCCCCCc1ccc(O)cc1O | 36.6 µM (active)
20 | CCCN(C1CCN(C(=O)C2CCNCC2)CC1)[C@@H]1CCc2ccc(OC)cc2C1 | 8.99 µM (active)
21 | Nc1ccc(Nc2ccccc2)cc1 | 31.6 µM (active)
22 | Oc1ccc2c(c1)-c1ccccc1C2 | 6.87 µM (active)

biological target: rat Serotonin, 5-Hydroxytryptamine Receptor (5HT), Non-Selective Binding, Htr1a (gene 24473) (UniProt P19327); experiment: NVS_GPCR_r5HT_NonSelective: NovaScreen (NVS) G Protein-Coupled Receptor Assay for rat Serotonin, 5-Hydroxytryptamine Receptor (5HT), Non-Selective Binding (AID 2283295)
Method in brief: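 Rat cortex membrane preparation incubated 1 h with radioligand and test chemical; bound radioactivity counted after filtration. Screening began in duplicate at 25 uM with concentration-series follow-up; fitting relative to DMSO.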

rat Serotonin, 5-Hydroxytryptamine Receptor (5HT), Non-Selective Binding, Htr1a (gene 24473), sequence (P19327 whole entry, looked up): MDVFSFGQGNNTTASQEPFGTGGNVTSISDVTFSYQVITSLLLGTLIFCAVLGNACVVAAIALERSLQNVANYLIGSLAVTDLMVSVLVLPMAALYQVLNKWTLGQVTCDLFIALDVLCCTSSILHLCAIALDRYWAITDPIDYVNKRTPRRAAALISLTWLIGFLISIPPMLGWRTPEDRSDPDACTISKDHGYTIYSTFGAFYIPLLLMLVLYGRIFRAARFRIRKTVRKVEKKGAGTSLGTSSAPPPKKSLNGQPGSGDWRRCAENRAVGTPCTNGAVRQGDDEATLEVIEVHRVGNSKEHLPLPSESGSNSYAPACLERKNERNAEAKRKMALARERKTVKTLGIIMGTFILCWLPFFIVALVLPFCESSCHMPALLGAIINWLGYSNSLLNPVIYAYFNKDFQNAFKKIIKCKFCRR

Row | SMILES | AC50
23 | CC1(C)C(=O)N(Br)C(=O)N1Br | 17.1 µM (active)
24 | CCCN(C1CCN(C(=O)C2CCNCC2)CC1)[C@@H]1CCc2ccc(OC)cc2C1 | 25 µM (active)
25 | O=c1[nH]c2ccc(S(=O)CCN3CCC(Cc4ccc(F)cc4)CC3)cc2o1 (stereo not given) | 5.88 µM (active)

system: rat Adrenergic, Alpha 1B Receptor (Adra1B), gene 24173; experiment: NVS_GPCR_rAdra1B: NovaScreen (NVS) G Protein-Coupled Receptor Assay for rat Adrenergic, Alpha 1B Receptor (Adra1B) (AID 2283297)
Method in brief: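 Filter-binding radioligand competition on membranes from rat liver, read after 1 h by scintillation counting. Single-concentration duplicate screen at 25 uM, followed by concentration-response on actives, normalised to DMSO.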

Row | SMILES | AC50 | outcome
26 | CC[C@H]1CC[C@H](NCc2cc3c(cc2OC)[C@H]2C[C@H]2C(=O)N3C)[C@H](c2ccccc2)N1 | 17.2 µM (active) | 
27 | CCCCCCCCCCCCCCCO |  | inactive
28 | CCCN(C1CCN(C(=O)C2CCNCC2)CC1)[C@@H]1CCc2ccc(OC)cc2C1 | 12.8 µM (active) | 
29 | O=c1[nH]c2ccc(S(=O)CCN3CCC(Cc4ccc(F)cc4)CC3)cc2o1 (stereo not given) | 3.46 µM (active) | 
30 | Nc1ccc(Nc2ccccc2)cc1 | 40.6 µM (active) | 
31 | Cn1cnc([N+](=O)[O-])c1Sc1ncnc2nc[nH]c12 |  | inactive

biological target: rat Adrenergic Receptor, Beta (Adrb), Non-selective Binding, Adrb1 (gene 24925) (UniProt P18090); experiment: NVS_GPCR_rAdrb_NonSelective: NovaScreen (NVS) G Protein-Coupled Receptor Assay for rat Adrenergic Receptor, Beta (Adrb), Non-selective Binding (AID 2283298)
Method in brief: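 Rat cortical membranes incubated 1 h with beta-adrenergic radioligand and test chemical; bound ligand measured by filtration and scintillation counting. Screen at 25 uM duplicate, then concentration series with 50 uM maximum; loss of signal versus DMSO.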

rat Adrenergic Receptor, Beta (Adrb), Non-selective Binding, Adrb1 (gene 24925), sequence (P18090 whole entry, looked up): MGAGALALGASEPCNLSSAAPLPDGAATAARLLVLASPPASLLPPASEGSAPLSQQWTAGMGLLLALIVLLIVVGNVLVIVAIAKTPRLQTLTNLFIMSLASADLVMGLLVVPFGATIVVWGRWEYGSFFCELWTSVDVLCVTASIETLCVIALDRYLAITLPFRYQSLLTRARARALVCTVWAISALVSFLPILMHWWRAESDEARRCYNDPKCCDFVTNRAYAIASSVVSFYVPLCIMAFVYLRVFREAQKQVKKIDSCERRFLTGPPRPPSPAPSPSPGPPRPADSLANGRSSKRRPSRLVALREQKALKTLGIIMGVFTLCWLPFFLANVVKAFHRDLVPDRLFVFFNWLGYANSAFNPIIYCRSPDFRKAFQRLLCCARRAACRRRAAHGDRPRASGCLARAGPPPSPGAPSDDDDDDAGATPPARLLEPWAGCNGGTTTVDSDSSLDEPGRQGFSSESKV

Row | SMILES | outcome | AC50
32 | CC1=CC(=O)CC(C)(C)C1 | inactive | 
33 | Cc1ccc(O)cc1 | inactive | 
34 | CCCN(C1CCN(C(=O)C2CCNCC2)CC1)[C@@H]1CCc2ccc(OC)cc2C1 |  | 18.3 µM (active)
35 | O=c1[nH]c2ccc(S(=O)CCN3CCC(Cc4ccc(F)cc4)CC3)cc2o1 (stereo not given) | inactive | 

biological target: rat Adrenergic Receptor, Alpha 2 (Adra2), Non-selective Binding, Adra2a (gene 25083) (UniProt P22909); experiment: NVS_GPCR_rAdra2_NonSelective: NovaScreen (NVS) G Protein-Coupled Receptor Assay for rat Adrenergic Receptor, Alpha 2 (Adra2), Non-selective Binding (AID 2283299)
Procedure: NVS_GPCR_rAdra2_NonSelective is a biochemical, single-readout assay that uses extracted gene-proteins from Rat cortical membranes in a tissue-based cell-free assay. Measurements were taken 1.25 hours after chemical dosing in a 48-well plate.NVS_GPCR_rAdra2_NonSelective is one of one assay component(s) measured or calculated from the NVS_GPCR_rAdra2_NonSelective assay. It is designed to make measurements of radioligand binding, a form of binding reporter, as detected with scintillation counting signals by Filter-based radiodetection technology.Data from the assay component NVS_GPCR_rAdra2_NonSelective was analyzed into 1 assay endpoint. This assay endpoint, NVS_GPCR_rAdra2_NonSelective, was analyzed in the positive analysis fitting direction relative to DMSO as the negative control and baseline of activity. Using a type of binding reporter, loss-of-signal activity can be used to understand changes in the binding as they relate to the gene Adra2a. Furthermore, this assay endpoint can be referred to as a primary readout, because the performed assay has only produced 1 assay endpoint. To generalize the intended target to other relatable targets, this assay endpoint is annotated to the gpcr intended target family, where the subfamily is rhodopsin-like receptor.
Binding assays used specific radioligands (tritiated, iodinated) with non-radioactive competitive displacement ligands in agonist or antagonist protocols (as indicated) and various reference compounds and inhibitors to titrate specific binding to receptors and transporters. Most enzyme assays (CYPs, kinases, phosphatases, proteases, HDACs) used recombinant protein and specific substrates (fluorescence mostly, some colorimetric and radioactive) and inhibitors, followed by a biochemical separation of substrate and product. All assays for the biochemical HTS were initially run in duplicate at a single concentration (10 uM for CYP450 assays and 25 uM for all others). […] Each assay was run with positive and negative controls, and concurrent controls on every plate. The follow-up (secondary) screen tested active chemical-pairs in concentration series, as well as a few additional assays not tested in the primary screen, some selected negative inactives, and several cases re-run in the concentration series for confirmatory purposes.

rat Adrenergic Receptor, Alpha 2 (Adra2), Non-selective Binding, Adra2a (gene 25083), sequence (P22909 whole entry, looked up): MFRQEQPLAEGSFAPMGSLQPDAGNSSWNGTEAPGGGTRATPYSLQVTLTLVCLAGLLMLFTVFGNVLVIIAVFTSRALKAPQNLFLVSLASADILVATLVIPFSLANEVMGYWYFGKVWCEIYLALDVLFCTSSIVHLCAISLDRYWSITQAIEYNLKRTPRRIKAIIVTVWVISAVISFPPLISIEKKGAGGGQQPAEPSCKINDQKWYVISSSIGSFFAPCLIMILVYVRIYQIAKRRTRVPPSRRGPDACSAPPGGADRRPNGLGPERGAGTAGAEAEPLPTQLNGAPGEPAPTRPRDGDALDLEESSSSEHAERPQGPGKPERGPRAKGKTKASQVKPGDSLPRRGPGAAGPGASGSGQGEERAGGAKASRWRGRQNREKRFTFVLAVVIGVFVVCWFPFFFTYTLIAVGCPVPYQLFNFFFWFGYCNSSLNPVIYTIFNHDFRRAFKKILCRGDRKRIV

Row | SMILES | AC50 | outcome
36 | CCN(C(=O)c1cc(C)cc(OC[C@H](C)Nc2ccncc2)c1)C(C)C | 4.14 µM (active) | 
37 | CC[C@H]1CC[C@H](NCc2cc3c(cc2OC)[C@H]2C[C@H]2C(=O)N3C)[C@H](c2ccccc2)N1 | 13.3 µM (active) | 
38 | CC(=O)OCCC(C)C |  | inactive
39 | O=c1[nH]c2ccc(S(=O)CCN3CCC(Cc4ccc(F)cc4)CC3)cc2o1 (stereo not given) | 1.88 µM (active) | 
40 | Nc1ccc(Nc2ccccc2)cc1 | 25 µM (active) | 

Reference: PubChem BioAssay (EPA / NIEHS)
